Pf growth 96h = inhibits malaria parasite growth, 96 h; 320,000 compounds, 6.9% hits; P. falciparum luciferase reporter growth, 96 h; Potency, µM (highest dose often 28.7 µM), actives largely listed as inhibitors; AID 504834
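Erythrocytes infected with luciferase-expressing P. falciparum were dispensed at 2% hematocrit and 0.05% parasitemia (final), then incubated with compounds 96 hours at 37 C in 5% CO2. Luminescence after detection reagent addition reported growth.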
Shiga toxin inh = blocks Shiga toxin action in Vero cells. 290,000 compounds, 9.2% hits. Vero cells, Shiga toxin protein synthesis inhibition reporter. inhibition, % at 38.7 µM; in the data active = inhibition mostly above about 28%, no sharp cut-off; inactive = mostly below about 43%
CHX counter = counter-screen hit for Shiga toxin inhibitors, cycloheximide. cell reporter, cycloheximide protein synthesis inhibition counterscreen. max response, %. 300,000 compounds, 12% hits. AID 2314; in the data active = max response mostly above about 13%, no sharp cut-off; inactive = mostly below about 14%; note: read at 38.3 µM for the half of the compounds with a filed dose
Pf growth 48h = inhibits P. falciparum growth in the first generation, 48 h | P. falciparum luciferase growth in erythrocytes, 48 h | Potency, µM (titrated, usually from 28.7 µM), usual class: inhibitors | 310,000 compounds, 5.9% hits | AID 504832
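Cell-based growth assay: transgenic P. falciparum expressing firefly luciferase, cultured in red cells within RPMI 1640 containing 0.5% w/v Albumax, 24 mM bicarbonate and gentamycin. A drop in luciferase activity indicates inhibition.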
Of the large screens only hits and unclear results are named; the others gave an inactive call. Only some compounds are listed: those with a hit (about 21% of all), similar ones and a draw of the others. Unless noted, calls come from the whole dose curve; as a rule, active = well fitted inhibition curve with a large enough effect; inconclusive = small, poorly fitted or top-dose-only effect, or another doubt; inactive = no such curve, though single readings can be large or run the other way.

C=CCn1c(C(C)NC(=O)c2cccc(C)c2)n[nH]c1=S (stereo not drawn)	none
O=C(OCc1cnc(Cl)s1)c1ccccc1Cl	CHX counter 15.6
O=C(c1ccco1)[C@@H]1[C@@H]2C(=O)N(c3ccc(F)cc3)C(=O)[C@@H]2[C@H]2C=Cc3ccccc3N21	Pf growth 96h 3.7µM, Pf growth 48h inconclusive
Cc1ccc(C(=O)N[C@H](C(=O)OCC(=O)NC2CCS(=O)(=O)C2)C(C)C)cc1 (stereo partly drawn)	none
O=C1CN(C(=O)CSc2nncs2)c2ccccc2N1	none
CCOC(=O)c1ccc(Nc2nc(-c3cccnc3)nc3ccccc23)cc1	Pf growth 48h 5.9µM
CCOC(=O)C1=C(CNCCOc2ccc(OC)cc2)NC(=O)NC1c1ccc2c(c1)OCO2 (stereo not drawn)	Pf growth 96h inconclusive, Pf growth 48h 12µM
O=C(Nc1nccs1)c1ccc(S(=O)(=O)c2ccccc2)cc1	Pf growth 48h inconclusive (no result: Pf growth 96h)
O=C(N/N=C/c1ccc2c(c1)OCO2)c1ccc(Cl)cc1Cl	CHX counter 15
CN(C)S(=O)(=O)c1cccc(COC(=O)CCNC(=O)c2ccc([N+](=O)[O-])cc2)c1	Pf growth 48h inconclusive (no result: Shiga toxin inh, CHX counter)
O=[N+]([O-])c1ccc2[nH]c(O)c(N=NC3CS(=O)(=O)CC3O)c2c1 (stereo not drawn)	none
C/C(=N\NC(=O)c1ccc(N/N=C(\C)c2ccncc2)cc1)c1ccncc1	Pf growth 96h inconclusive
COc1cccc(CNC(=O)c2cccc(Br)c2)c1	Pf growth 48h inconclusive
CCC1CCCCN1CCCNC(=O)CCC(=O)N1CCOc2ccccc21 (stereo not drawn)	none
COc1cccc(OCC(=O)NC2CCS(=O)(=O)C2)c1 (stereo not drawn)	none (no result: Shiga toxin inh, CHX counter)
Cc1nccc(-c2cccc(N/N=C(\C#N)C(=O)c3ccccc3)c2)n1	Pf growth 96h 5.22µM, Pf growth 48h 13.1µM
O=C(CN1c2ccccc2S(=O)(=O)c2ccccc21)Nc1ccccc1F	Pf growth 96h inconclusive
O=C(NCc1ccccc1)c1cccnc1Sc1ccccc1	none
COc1cccc2c3c(c(=O)[nH]c12)CCC(C)(C)O3	CHX counter 13 (no result: Pf growth 96h)
CCN(CC)CCCNC(=O)c1[nH]c2ccccc2c1Sc1ccc(Cl)cc1	Pf growth 96h 13.1µM, Pf growth 48h 13.1µM
CCCC(=O)Nc1ccc(-c2csc(N/N=C\c3ccncc3)n2)cc1	Pf growth 96h inconclusive, CHX counter 30.9, Pf growth 48h 8.28µM
CC(=O)N1c2ccc(S(=O)(=O)N3CCCC(C(=O)N4CCCCC4)C3)cc2CC1C (stereo not drawn)	Pf growth 96h 10µM, Pf growth 48h inconclusive
COc1ccccc1C(CNC(=O)c1oc2ccccc2c1C)N1CCCC1 (stereo not drawn)	Pf growth 96h 13.1µM, Pf growth 48h inconclusive (no result: Shiga toxin inh, CHX counter)
COc1ccc(Cc2nc(-c3ccncc3)no2)cc1	Pf growth 96h inconclusive, Shiga toxin inh 84.8, CHX counter 37.1, Pf growth 48h inconclusive
COc1cc(CNC(=O)C2CC2)ccc1OCc1ccccc1	Shiga toxin inh 64, CHX counter 46
COc1cc(Cl)c(CC(=O)c2c[nH]c3ccccc23)cc1OC	Pf growth 96h inconclusive, Pf growth 48h inconclusive
CC1CCCCN1C(=O)Cn1cc(C=O)c2ccccc21 (stereo not drawn)	Pf growth 96h 13µM
O=C(NC1CCCCC1)C(c1ccc(Cl)cc1)N1CCC2(CC1)OCCO2 (stereo not drawn)	Pf growth 48h inconclusive
O=C(N/N=C/c1ccccc1OC(=O)c1ccc2c(c1)OCO2)c1cccc(F)c1	Shiga toxin inh 64
CN(Cc1ccco1)C(=O)Cn1ncc2c([nH]c3ccccc32)c1=O	Pf growth 96h 9.28µM
CCOc1ccc2nc(C(C)O)[nH]c2c1 (stereo not drawn)	none (no result: Pf growth 96h)
Oc1ccc(Br)cc1CNc1cnc2ccccc2c1	Pf growth 96h 12µM, Pf growth 48h inconclusive
Cc1c(S(=O)(=O)N(C)C2CCCCC2)c(=O)n(C)c(=O)n1C	none (no result: Shiga toxin inh, CHX counter)
COc1cc(CN2CCCCC2)ccc1OCc1ccccc1	Pf growth 96h inconclusive, Shiga toxin inh 56, CHX counter 32
c1ccc(NC2=NCCN2CCC2CCCCC2)cc1	Pf growth 96h inconclusive
CCc1nonc1NC(=O)c1oc2ccc(Br)cc2c1C	none
NC(=O)c1ccc(NC(=O)CSc2nnc(-c3ccccn3)n2N)cc1	Pf growth 96h inconclusive
Cc1cccc(NC(=O)CCSc2ccccn2)c1	Shiga toxin inh 74, CHX counter 75
